# Test results reported in paper PMC7862700, “An all-to-all approach to the identification of sequence-specific readers for epigenetic DNA modifications on cytosine”.
# Legend:
# Test in all cases: DAPPL (digital affinity profiling via proximity ligation, sequencing); 10 mM Tris-HCl pH 7.5, 50 mM NaCl, 1 mM DTT, 4% glycerol, room temperature, 30 min; GST-TFs on glutathione beads, 16-mer random dsDNA library, 0.1% formaldehyde crosslink after washing; high values mean tight binding
# Settings in all cases: protein: recombinant; tags: N-terminal GST; dsDNA, one strand shown
# [1] = molecular target: T1, ELK3 (Homo sapiens, UniProt P41970 1-407)
# T1 sequence: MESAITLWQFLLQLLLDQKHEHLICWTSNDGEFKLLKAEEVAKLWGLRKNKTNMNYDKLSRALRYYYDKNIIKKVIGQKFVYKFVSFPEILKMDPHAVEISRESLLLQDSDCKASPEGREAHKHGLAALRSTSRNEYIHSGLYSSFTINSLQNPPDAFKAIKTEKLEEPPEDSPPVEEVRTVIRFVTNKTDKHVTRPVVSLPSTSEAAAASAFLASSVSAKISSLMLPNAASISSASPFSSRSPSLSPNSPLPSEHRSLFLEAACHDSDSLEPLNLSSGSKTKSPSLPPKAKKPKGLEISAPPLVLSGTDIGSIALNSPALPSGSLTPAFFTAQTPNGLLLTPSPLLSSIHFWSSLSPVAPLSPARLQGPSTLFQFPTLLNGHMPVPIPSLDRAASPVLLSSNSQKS
# In short: (§1)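 Sequencing on an Illumina NextSeq500 followed washing, crosslinking with 0.1% formaldehyde, proximity ligation (BsaI/T4 ligase, 1 h, 37 °C) and PCR amplification of pools that had been incubated for 30 min at room temperature with 200 nmole of a random double-stranded 16-mer DNA library in Tris/NaCl/DTT/glycerol buffer. Each pool held DNA-barcoded human transcription factors, expressed in yeast as GST fusions and captured on glutathione beads, plus a tag-only sample. Binding signal is a hexamer's read frequency for a factor divided by its frequency in the tag-only sample.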
# [2] = molecular target: T2, ELK4 (Homo sapiens, UniProt P28324-2 1-405)
# T2 sequence: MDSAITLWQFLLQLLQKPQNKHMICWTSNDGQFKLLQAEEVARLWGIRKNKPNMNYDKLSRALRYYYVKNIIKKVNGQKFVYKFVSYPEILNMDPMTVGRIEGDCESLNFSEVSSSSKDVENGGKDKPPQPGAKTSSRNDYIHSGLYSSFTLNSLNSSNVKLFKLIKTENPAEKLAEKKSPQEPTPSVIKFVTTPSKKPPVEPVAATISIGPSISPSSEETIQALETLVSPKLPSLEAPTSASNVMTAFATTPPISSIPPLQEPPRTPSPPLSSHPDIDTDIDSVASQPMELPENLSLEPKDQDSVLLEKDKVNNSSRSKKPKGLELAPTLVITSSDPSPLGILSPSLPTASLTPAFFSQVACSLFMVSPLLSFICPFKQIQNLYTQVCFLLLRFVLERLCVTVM
# In short: as §1
# [3] = molecular target: T3, ETV2 (Homo sapiens, UniProt O00321 1-342)
# T3 sequence: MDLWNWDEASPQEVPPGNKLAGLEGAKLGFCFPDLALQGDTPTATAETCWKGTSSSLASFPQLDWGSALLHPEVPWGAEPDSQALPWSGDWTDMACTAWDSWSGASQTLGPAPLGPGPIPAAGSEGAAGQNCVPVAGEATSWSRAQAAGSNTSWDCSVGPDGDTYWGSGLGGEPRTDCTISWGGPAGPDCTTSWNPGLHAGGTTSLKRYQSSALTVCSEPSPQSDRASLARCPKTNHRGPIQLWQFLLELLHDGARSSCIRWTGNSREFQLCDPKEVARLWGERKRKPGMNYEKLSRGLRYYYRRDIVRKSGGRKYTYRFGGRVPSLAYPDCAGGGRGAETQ
# In short: as §1
# [4] = molecular target: T4, SPDEF (Homo sapiens, UniProt O95238 1-335)
# T4 sequence: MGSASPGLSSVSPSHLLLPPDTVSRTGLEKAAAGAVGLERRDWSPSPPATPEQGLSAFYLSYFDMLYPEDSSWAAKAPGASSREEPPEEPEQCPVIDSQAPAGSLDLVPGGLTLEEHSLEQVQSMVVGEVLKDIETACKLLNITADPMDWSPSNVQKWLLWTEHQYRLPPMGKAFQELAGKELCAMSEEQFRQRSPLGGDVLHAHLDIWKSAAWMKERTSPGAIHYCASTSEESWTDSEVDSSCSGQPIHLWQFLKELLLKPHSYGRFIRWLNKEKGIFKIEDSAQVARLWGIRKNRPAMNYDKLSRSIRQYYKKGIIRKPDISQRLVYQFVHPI
# In short: as §1
# [5] = molecular target: T5, ETV7 (Homo sapiens, UniProt Q9Y603 1-341)
# T5 sequence: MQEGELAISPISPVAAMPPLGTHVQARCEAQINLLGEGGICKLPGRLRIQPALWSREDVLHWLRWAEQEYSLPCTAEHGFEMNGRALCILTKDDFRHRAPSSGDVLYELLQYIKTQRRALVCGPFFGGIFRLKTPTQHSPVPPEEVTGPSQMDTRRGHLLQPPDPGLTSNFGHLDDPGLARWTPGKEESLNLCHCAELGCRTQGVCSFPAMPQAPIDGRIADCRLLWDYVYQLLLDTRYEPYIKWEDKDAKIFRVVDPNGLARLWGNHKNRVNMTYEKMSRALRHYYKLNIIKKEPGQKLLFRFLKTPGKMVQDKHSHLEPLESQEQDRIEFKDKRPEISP
# In short: as §1
# [6] = molecular target: T6, ELF3 (Homo sapiens, UniProt P78545 1-371)
# T6 sequence: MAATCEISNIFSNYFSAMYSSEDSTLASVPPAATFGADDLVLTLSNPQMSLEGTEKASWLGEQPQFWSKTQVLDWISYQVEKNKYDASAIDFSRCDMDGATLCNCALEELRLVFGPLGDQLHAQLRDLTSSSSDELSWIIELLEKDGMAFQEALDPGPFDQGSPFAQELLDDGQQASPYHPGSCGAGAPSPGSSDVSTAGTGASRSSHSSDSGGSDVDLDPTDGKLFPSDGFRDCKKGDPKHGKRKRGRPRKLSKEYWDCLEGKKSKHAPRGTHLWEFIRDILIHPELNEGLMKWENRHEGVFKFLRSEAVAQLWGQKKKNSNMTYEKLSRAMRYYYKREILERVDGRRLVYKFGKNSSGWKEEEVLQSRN
# In short: as §1
# [7] = molecular target: CRX (Homo sapiens, UniProt O43186 1-299)
# In short: as §1
# [8] = molecular target: T7, ELK1 (Homo sapiens, UniProt P19419 1-428)
# T7 sequence: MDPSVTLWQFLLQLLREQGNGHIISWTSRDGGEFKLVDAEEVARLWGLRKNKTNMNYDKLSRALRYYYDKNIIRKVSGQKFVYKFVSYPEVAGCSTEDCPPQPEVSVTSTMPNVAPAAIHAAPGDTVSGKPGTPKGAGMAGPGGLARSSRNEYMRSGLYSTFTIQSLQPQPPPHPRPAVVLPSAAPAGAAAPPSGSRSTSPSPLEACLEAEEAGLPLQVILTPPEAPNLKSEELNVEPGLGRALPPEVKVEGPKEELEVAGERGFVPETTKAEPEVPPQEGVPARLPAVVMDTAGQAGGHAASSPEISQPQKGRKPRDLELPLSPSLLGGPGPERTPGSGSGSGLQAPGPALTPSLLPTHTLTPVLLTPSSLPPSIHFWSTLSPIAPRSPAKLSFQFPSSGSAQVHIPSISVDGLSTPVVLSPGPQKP
# In short: as §1
# [9] = molecular target: T8, FEV (Homo sapiens, UniProt Q99581 1-238)
# T8 sequence: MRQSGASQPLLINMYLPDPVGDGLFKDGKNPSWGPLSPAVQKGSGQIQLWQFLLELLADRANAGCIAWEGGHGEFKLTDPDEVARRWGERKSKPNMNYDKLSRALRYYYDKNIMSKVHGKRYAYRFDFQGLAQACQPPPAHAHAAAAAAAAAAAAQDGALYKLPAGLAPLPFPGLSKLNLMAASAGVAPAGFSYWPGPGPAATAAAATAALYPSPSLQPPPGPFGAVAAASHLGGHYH
# In short: as §1
# [10] = molecular target: ETV1 (Homo sapiens, UniProt P50549 1-477)
# In short: as §1
# [11] = molecular target: T9, ETV3L (Homo sapiens, UniProt Q6ZN32 1-361)
# T9 sequence: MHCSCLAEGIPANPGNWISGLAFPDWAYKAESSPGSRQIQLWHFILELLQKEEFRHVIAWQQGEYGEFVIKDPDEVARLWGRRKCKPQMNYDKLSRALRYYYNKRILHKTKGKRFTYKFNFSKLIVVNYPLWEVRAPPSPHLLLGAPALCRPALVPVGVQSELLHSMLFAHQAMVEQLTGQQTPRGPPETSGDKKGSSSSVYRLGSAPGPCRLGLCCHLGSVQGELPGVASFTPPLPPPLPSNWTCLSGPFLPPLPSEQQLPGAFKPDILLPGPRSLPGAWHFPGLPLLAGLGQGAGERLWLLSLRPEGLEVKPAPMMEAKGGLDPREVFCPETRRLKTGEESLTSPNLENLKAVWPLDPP
# In short: as §1
# [12] = molecular target: T10, ERF (Homo sapiens, UniProt P50548 1-548)
# T10 sequence: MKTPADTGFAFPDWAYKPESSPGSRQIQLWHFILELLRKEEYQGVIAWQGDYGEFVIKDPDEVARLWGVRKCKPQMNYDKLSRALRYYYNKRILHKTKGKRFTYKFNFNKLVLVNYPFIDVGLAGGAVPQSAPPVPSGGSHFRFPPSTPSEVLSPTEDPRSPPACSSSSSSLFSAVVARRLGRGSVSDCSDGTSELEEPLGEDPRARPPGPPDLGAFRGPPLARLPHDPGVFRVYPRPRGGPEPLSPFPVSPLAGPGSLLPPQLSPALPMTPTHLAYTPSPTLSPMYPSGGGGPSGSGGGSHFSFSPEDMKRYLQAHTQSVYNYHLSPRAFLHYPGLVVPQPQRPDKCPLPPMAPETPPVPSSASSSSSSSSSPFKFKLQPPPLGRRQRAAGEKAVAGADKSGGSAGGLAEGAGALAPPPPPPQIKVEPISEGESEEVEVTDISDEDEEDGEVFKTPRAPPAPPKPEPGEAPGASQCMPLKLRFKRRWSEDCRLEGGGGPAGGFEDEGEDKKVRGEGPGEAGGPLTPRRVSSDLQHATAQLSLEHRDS
# In short: as §1
# [13] = molecular target: T11, ETS2 (Homo sapiens, UniProt P15036 1-469)
# T11 sequence: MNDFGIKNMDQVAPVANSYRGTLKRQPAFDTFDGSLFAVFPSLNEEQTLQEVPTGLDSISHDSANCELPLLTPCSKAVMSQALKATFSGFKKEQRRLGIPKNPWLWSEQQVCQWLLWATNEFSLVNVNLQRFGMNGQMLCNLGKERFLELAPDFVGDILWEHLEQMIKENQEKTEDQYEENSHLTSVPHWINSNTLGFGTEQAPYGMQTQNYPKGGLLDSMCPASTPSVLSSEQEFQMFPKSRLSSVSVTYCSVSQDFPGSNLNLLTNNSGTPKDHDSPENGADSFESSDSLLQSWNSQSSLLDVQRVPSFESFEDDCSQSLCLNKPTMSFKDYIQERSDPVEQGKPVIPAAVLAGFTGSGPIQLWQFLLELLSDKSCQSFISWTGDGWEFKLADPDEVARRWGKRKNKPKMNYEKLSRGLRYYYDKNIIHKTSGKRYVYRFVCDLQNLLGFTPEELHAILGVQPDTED
# In short: as §1
# [14] = molecular target: ELF1 (Homo sapiens, UniProt P32519 1-619)
# In short: as §1
# ETV1, sequence (P50549 whole entry): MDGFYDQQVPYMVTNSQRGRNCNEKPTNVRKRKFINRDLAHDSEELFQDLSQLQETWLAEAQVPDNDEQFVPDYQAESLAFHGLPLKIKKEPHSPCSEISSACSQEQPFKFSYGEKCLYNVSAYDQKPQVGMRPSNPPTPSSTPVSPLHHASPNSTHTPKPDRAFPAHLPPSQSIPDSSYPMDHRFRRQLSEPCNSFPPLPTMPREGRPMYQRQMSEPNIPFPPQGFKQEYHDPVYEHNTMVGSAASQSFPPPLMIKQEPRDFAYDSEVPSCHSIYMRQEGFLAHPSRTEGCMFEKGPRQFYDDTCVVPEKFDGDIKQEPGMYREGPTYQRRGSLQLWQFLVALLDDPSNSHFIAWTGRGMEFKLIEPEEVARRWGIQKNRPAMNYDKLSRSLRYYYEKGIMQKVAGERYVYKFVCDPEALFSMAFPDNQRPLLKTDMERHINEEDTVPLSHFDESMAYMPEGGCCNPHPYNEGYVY
# CRX, sequence (O43186 whole entry): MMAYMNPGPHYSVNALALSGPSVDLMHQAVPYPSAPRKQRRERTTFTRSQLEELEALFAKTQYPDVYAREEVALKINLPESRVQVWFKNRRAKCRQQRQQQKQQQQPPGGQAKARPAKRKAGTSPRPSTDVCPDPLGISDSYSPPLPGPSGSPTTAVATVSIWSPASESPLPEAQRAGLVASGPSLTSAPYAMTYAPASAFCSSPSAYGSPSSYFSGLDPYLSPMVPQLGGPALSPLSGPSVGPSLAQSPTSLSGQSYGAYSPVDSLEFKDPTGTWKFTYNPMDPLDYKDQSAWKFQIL
# ELF1, sequence (P32519 whole entry): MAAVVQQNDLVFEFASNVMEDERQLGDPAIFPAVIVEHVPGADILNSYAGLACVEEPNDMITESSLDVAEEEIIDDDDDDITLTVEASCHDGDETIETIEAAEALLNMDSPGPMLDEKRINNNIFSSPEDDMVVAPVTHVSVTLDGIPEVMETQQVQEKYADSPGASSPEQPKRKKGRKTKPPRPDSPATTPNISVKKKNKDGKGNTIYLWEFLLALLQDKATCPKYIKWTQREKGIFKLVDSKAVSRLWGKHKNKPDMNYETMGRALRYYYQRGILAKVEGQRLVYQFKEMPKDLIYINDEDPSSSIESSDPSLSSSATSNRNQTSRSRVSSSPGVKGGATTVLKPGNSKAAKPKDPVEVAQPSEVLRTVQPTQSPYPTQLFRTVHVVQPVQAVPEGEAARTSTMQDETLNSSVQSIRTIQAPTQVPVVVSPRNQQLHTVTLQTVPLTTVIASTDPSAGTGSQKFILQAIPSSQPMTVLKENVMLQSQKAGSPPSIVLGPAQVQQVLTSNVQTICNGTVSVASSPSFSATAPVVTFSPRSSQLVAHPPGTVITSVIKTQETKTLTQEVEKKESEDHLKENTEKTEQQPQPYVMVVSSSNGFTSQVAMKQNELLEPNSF
sequence,measurement,setting,value
GCATAT,binding signal,[1],"1.04 fold enrichment (6-mer frequency, TF over GST control)"
same,binding signal,[2],"1.07 fold enrichment (6-mer frequency, TF over GST control)"
same,binding signal,[3],"1.02 fold enrichment (6-mer frequency, TF over GST control)"
same,binding signal,[4],"1.01 fold enrichment (6-mer frequency, TF over GST control)"
same,binding signal,[5],"1.08 fold enrichment (6-mer frequency, TF over GST control)"
TGTTAG,binding signal,[2],"1.13 fold enrichment (6-mer frequency, TF over GST control)"
same,binding signal,[3],"1.03 fold enrichment (6-mer frequency, TF over GST control)"
same,binding signal,[6],"1 fold enrichment (6-mer frequency, TF over GST control)"
same,binding signal,[4],"1.03 fold enrichment (6-mer frequency, TF over GST control)"
AAGCCA,binding signal,[2],"1.02 fold enrichment (6-mer frequency, TF over GST control)"
same,binding signal,[7],"1.12 fold enrichment (6-mer frequency, TF over GST control)"
GTTGCC,binding signal,[8],"1.01 fold enrichment (6-mer frequency, TF over GST control)"
same,binding signal,[1],"1 fold enrichment (6-mer frequency, TF over GST control)"
same,binding signal,[9],"1.02 fold enrichment (6-mer frequency, TF over GST control)"
same,binding signal,[2],"1.07 fold enrichment (6-mer frequency, TF over GST control)"
same,binding signal,[10],"1.05 fold enrichment (6-mer frequency, TF over GST control)"
same,binding signal,[11],"1.03 fold enrichment (6-mer frequency, TF over GST control)"
same,binding signal,[5],"1.04 fold enrichment (6-mer frequency, TF over GST control)"
CAGTAT,binding signal,[1],"1.03 fold enrichment (6-mer frequency, TF over GST control)"
same,binding signal,[2],"1.06 fold enrichment (6-mer frequency, TF over GST control)"
same,binding signal,[3],"1.08 fold enrichment (6-mer frequency, TF over GST control)"
same,binding signal,[6],"1.1 fold enrichment (6-mer frequency, TF over GST control)"
same,binding signal,[12],"1.1 fold enrichment (6-mer frequency, TF over GST control)"
same,binding signal,[11],"1.02 fold enrichment (6-mer frequency, TF over GST control)"
same,binding signal,[13],"1.02 fold enrichment (6-mer frequency, TF over GST control)"
AAAGTC,binding signal,[1],"1.08 fold enrichment (6-mer frequency, TF over GST control)"
same,binding signal,[2],"1.08 fold enrichment (6-mer frequency, TF over GST control)"
same,binding signal,[7],"1.01 fold enrichment (6-mer frequency, TF over GST control)"
same,binding signal,[13],"1.03 fold enrichment (6-mer frequency, TF over GST control)"
same,binding signal,[5],"1.05 fold enrichment (6-mer frequency, TF over GST control)"
CCATAG,binding signal,[2],"1.06 fold enrichment (6-mer frequency, TF over GST control)"
same,binding signal,[3],"1.01 fold enrichment (6-mer frequency, TF over GST control)"
GTAACG,binding signal,[2],"1.03 fold enrichment (6-mer frequency, TF over GST control)"
same,binding signal,[3],"1.08 fold enrichment (6-mer frequency, TF over GST control)"
GCCACA,binding signal,[8],"1.02 fold enrichment (6-mer frequency, TF over GST control)"
same,binding signal,[14],"1.01 fold enrichment (6-mer frequency, TF over GST control)"
same,binding signal,[9],"1.06 fold enrichment (6-mer frequency, TF over GST control)"
same,binding signal,[6],"1.07 fold enrichment (6-mer frequency, TF over GST control)"
same,binding signal,[10],"1.08 fold enrichment (6-mer frequency, TF over GST control)"
